PubChem BioAssay (NCI)
Compounds without any hit were thinned out: in the full panel of roughly 83,000, 20% have a hit.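 Interpretation: 100, growth as untreated; towards 0, rising growth inhibition; 0, no net growth; 0 to -100, cell death. Compounds scoring below 10 were considered active.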 Unmarked numbers belong to inactive results. Calls of active or inactive are those of the source.

Tests used:
Assay in all cases: NCI-60 one-dose screen, 48 h (100 = growth as untreated, 0 = no growth, -100 = all killed)
Details in all cases: 10 µM
T-47D breast = system: T-47D breast
BT-549 breast = system: BT-549 breast
MDA-MB-435 melanoma = system: MDA-MB-435 melanoma
SW-620 colon = system: SW-620 colon
HCT-116 colon = system: HCT-116 colon
HCC-2998 colon = system: HCC-2998 colon
KM12 colon = system: KM12 colon
MCF7 breast = system: MCF7 breast

Compound	growth (T-47D breast)	growth (BT-549 breast)	growth (MDA-MB-435 melanoma)	growth (SW-620 colon)	growth (HCT-116 colon)	growth (HCC-2998 colon)	growth (KM12 colon)	growth (MCF7 breast)
COc1ccc2nc3cc(Cl)ccc3c(N)c2c1	-82% (active)	-95.6% (active)	-74.2% (active)	-70.2% (active)	-99.2% (active)	-99% (active)	-84.3% (active)	
COc1ccc(-c2nn(-c3cccc(Cl)c3)cc2C=C(C#N)C#N)cc1	21.1%	-34.8% (active)	-68.5% (active)		-40.9% (active)	8.75% (active)	4.48% (active)	-11.6% (active)
COc1ccccc1-n1c(-c2sc(NC(C)=O)nc2C)n[nH]c1=S	106%	93.8%	105%		98.3%	108%	108%	97.5%
N#Cc1c(-c2ccc(Cl)cc2)n(O)c2ccccc12	13.2%	0.694% (active)	2.57% (active)		12.9%	47.2%	15.9%	17.5%
Cc1ccc(NCCNCC(C)(C)O)c2c(=O)c3ccc(Cl)cc3sc12	27.4%		-84.5% (active)	-80.1% (active)	-61.6% (active)	-52.8% (active)	8.21% (active)	-73.2% (active)
COc1ccccc1N1CCCSC1=Nc1ccccc1	107%		103%	103%	79.2%	108%	91.7%	98.6%
CC(CN(C)C)Oc1ccccc1NC1=C(Cl)C(=O)C(Nc2ccccc2OC(C)CN(C)C)=C(Cl)C1=O (configuration not stated)	-42% (active)		-71% (active)	-66.5% (active)	-70.3% (active)	-87.4% (active)	-1.19% (active)	-47% (active)
CSc1nc(S(C)(=O)=O)nc2[nH]c(=O)[nH]c12	112%	102%		111%	99.1%		118%	109%
CC(C)c1cc(N=O)cc(C(C)C)c1O	108%		109%	100%	110%	104%	111%	103%
CC(=O)OC/C=C(/C)C[P+](c1ccccc1)(c1ccccc1)c1ccccc1	14.4%		53.3%	53.6%	26%	80.4%	33.3%	33.3%
COc1cccc(CNc2cccc3cn[nH]c23)c1O	89.1%	104%		99.1%	102%	107%	99%	71.5%
Cc1nn(-c2ccccc2)c2nc(Cl)c(C=O)c(-c3ccccc3)c12	83.5%	86%		72.1%	4.57% (active)	77.5%	78.3%	90.6%
C=CCN(CC=C)C(=O)[C@H](CC)[C@@H]1CC[C@@H](C)[C@@H]([C@H](C)[C@@H](O)[C@@H](C)C(=O)[C@H](CC)C2O[C@]3(C=CC(=O)[C@]4(CC[C@@](C)([C@H]5CC[C@](O)(CC)[C@H](C)O5)O4)O3)[C@H](C)C[C@@H]2C)O1 (some centres not stated)	18.2%	54.8%	40.7%		13.9%	26.5%	48.8%	8.84% (active)
Nc1ccccc1NC(=O)c1ccc(CCCC(=O)Nc2ccc(C3CC3N)cc2)cc1 (configuration not stated)	7.85% (active)	47.4%	18%			19.5%	45.2%	17.7%
CCN(CC)CCCC(C)N=C(C1=C(C(=NC(C)CCCN(CC)CC)c2cccc(OC)c2)C(=O)NC1=O)c1cccc(OC)c1 (configuration not stated)	-37.3% (active)		-91.1% (active)	-9.07% (active)	-19% (active)	-69.9% (active)	2.43% (active)	-29.8% (active)
CN(C)CCCOc1ccccc1NC1=C(Cl)C(=O)C(Nc2ccccc2OCCCN(C)C)=C(Cl)C1=O	-37% (active)		-76.2% (active)	-46.8% (active)	-82.5% (active)	-87% (active)	-34.2% (active)	-52.7% (active)
COc1cc2cc(Oc3ccc(NC(=O)Nc4ccc(C(F)(F)F)cc4)cc3)c(C)nc2cc1OC	57.5%		80.3%	75.3%	47.2%	94.8%	64.4%	84.3%
C#CC(C)(O)[C@@H]1C[C@H](CC(=O)O)C1(C)C (some centres not stated)	120%	104%		109%	106%		108%	94%

Compound	growth (T-47D breast)	growth (BT-549 breast)	growth (MDA-MB-435 melanoma)	growth (SW-620 colon)	growth (HCT-116 colon)	growth (HCC-2998 colon)	growth (KM12 colon)	growth (MCF7 breast)
CN(C)CCCOc1ccc(NC2=C(Cl)C(=O)C(Nc3ccc(OCCCN(C)C)cc3)=C(Cl)C2=O)cc1	-39.3% (active)		-89% (active)	-58.4% (active)	-86.9% (active)	-90.6% (active)		-49.4% (active)
COc1nc2c(c(=O)n1C)CN(c1ccccc1)C(=O)C(C)N2 (configuration not stated)	95.5%		103%	99.9%	95.4%	94.5%	105%	94.5%
CCN(CC)CCCOc1cccc2c1C(=O)c1cccc(OCCCN(CC)CC)c1C2=O	61.7%		39.7%	24.4%	22.5%	57.4%		11.9%
Nc1nccc(OCCO)n1	94.1%		104%	107%	97.8%	97.4%	97.8%	91.2%
CCOC(=O)N/N=C/c1ccc(OC)c(OC)c1	105%		106%	109%	102%	114%	117%	98.7%
COc1cc(-c2ccc(N=Nc3ccc4c(S(=O)(=O)O)ccc(N)c4c3O)c(OC)c2)ccc1N=Nc1ccc2c(S(=O)(=O)O)ccc(N)c2c1O	105%	117%		109%		114%	114%	95.6%
Cc1nn(-c2ccc(-c3ccc(OC(F)(F)F)cc3)cc2)c2nc(Cc3ccccc3)nc(N)c12	49%		83.5%	54.4%	36.3%	77.2%	79.6%	73.8%
CCCCCCCCCCOC(c1ccccc1)c1ccccc1	77.1%		99%	98.1%	58.6%	99%	89.1%	91.1%
CCN1CCN(CCC(=O)Nc2cccc(-n3cc(-c4ccncc4)c(-c4ccc(Cl)c(OC)c4)n3)c2)CC1	38.8%	39.2%	-47% (active)		5.22% (active)	43.8%	15.7%	15.5%
CCN(CC)CCOc1cccc2c1C(=O)c1ccccc1C2=O	107%		100%	87.6%	70.4%	102%	98%	92.1%
N#CCc1csc(Cc2ccccc2)n1	103%		111%	103%	106%	104%		90.1%
Cc1ccc(C2NC(=S)N3C(c4ccc(C)cc4)NC(=S)N23)cc1 (configuration not stated)	47.3%		-35% (active)	29.2%	1.28% (active)	47%	8.36% (active)	10.5%
Cc1ccc(S(=O)(=O)N(C)CCCCCC(=O)O)cc1	95.7%		105%	109%	100%	105%	95.3%	89.5%
CC(C)(C)c1nn(-c2ccccc2)c2c1CC1(CN2Cc2ccc(Cl)cc2)C(=O)c2ccccc2C1=O	75.5%	81.4%		85.6%	52.6%	91.4%	89.6%	82.4%
NNC(=O)Oc1c(Cl)cc(Cl)cc1[N+](=O)[O-]	98.5%		107%	105%	102%	103%	106%	87.9%
O=C1CC(=O)N(C(=O)c2nn(-c3ccc(Cl)cc3)cc2O)N1	23.4%		48.1%	59.9%	22.1%	47.4%		39.9%
CC[C@H]1OC(=O)[C@H](C)[C@@H](O[C@H]2C[C@@](C)(OC)[C@@H](O)[C@H](C)O2)[C@H](C)[C@@H](O[C@@H]2O[C@H](C)C[C@H](N(C)C)[C@H]2O)[C@](C)(OC)C/C(C)=C2/O[C@@]1(C)C=C2C	41.8%		-83.4% (active)	-100% (active)	4.59% (active)	-85.8% (active)	18.2%	-8.4% (active)
